Assay outcomes: PubChem BioAssay, Paczesny and Yang Labs, IUPUI and University of Michigan
ST2 IL33 inh: inhibitors of human ST2 (IL1RL1) binding to IL-33; inhibition, % for hits at 17 µM; 78,000 tested, 2.3% active; AID 1259354; AlphaLISA ST2-Fc/biotin-IL-33 interaction, 1 h; Q01638; in the data active = inhibition above about 30%
Target sequence (Q01638 whole entry, looked up): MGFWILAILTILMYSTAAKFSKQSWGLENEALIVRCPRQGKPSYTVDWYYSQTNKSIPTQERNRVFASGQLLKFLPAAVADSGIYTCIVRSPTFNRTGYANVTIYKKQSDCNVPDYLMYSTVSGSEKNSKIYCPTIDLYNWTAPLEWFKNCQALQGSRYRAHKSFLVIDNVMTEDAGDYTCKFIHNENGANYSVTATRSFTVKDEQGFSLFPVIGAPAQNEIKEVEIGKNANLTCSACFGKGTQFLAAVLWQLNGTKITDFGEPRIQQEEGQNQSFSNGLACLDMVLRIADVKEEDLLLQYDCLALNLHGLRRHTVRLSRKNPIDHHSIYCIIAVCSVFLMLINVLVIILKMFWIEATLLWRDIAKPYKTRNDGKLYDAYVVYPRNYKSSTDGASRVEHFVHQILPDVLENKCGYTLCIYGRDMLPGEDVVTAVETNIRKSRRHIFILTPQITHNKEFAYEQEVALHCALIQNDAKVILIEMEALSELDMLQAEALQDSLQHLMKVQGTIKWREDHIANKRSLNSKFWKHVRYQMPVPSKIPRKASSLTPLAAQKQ
Each line names hits and unclear results; the compound was inactive in the other large screens; ! = repeats disagree. The full list was thinned out, with hits kept by preference.

Oc1cc(O)cc(/C=C/c2ccc(O)c(O)c2)c1	ST2 IL33 inh 33.0%
O=C1c2ccccc2-c2ccc(Br)cc21	ST2 IL33 inh 32.0%
c1cnc(-c2cc(NCc3cccnc3)nc3[nH]ccc23)nc1	ST2 IL33 inh 35.0%
O=C(Nc1c(-c2ccccc2)nc2ccccn12)c1c(F)cccc1F	none
CNC(=O)C(C)N(C)Cc1cccc(C(=O)OC)c1 (stereo unspecified)	none
CCN(CC)C(=O)c1cncc(C(=O)N(CC)CC)c1-c1ccccc1	none
COc1ccc2sc(NC(=O)c3ccco3)nc2c1	none
CN(Cc1ccc2nccnc2c1)Cc1cc2n(n1)CCCNC2	none
COc1ccc(CN2CCN(Cc3ccc(C)s3)CC2CCO)c(F)c1 (stereo unspecified)	none
CC(C)(C)n1cnc2cc(NCc3ccncc3)ccc21	none
COc1ccc2cc(C(=O)NC(C)=O)c(=Nc3ccc(F)cc3)oc2c1	none
O=C(Nc1ccccn1)c1ccc2c(c1)C(=O)N(c1cccc([N+](=O)[O-])c1)C2=O	ST2 IL33 inh 30.0%
Cc1ccc(C2=N/C(=C\c3cccc(F)c3)C(=O)O2)cc1[N+](=O)[O-]	none
CCCCOc1ccc(OCCCC)c2c1nc(-c1ccccc1NC)c(=O)n2C	ST2 IL33 inh 69.0%
Cc1ccc(C)c(S(=O)(=O)N(CC(=O)O)Cc2c(Cl)cccc2Cl)c1	none
CN1CCN(CCCOc2ccc(C(C)(C)c3ccccc3)cc2)CC1	none
Cc1ccc(/C=c2\sc3nc(-c4ccc(OC(C)C)cc4)nn3c2=O)o1	none
CCOC(=O)c1ccc(-c2ccc(/C=C/c3[nH]c(=O)[nH]c(=O)c3[N+](=O)[O-])o2)cc1	none
COc1ccc(S(=O)(=O)NC2CCCCC2C)cc1OC (stereo unspecified)	ST2 IL33 inh 34%!
Cc1ccc(C)c(S(=O)(=O)N=C2C=C(Nc3ccccc3)C(=O)c3ccccc32)c1	ST2 IL33 inh 88.0%
COc1ccc(C(=O)N[C@H]2C[C@@H](c3nc(-c4ccc(OC(F)(F)F)cc4)no3)N(C)C2)cc1	none
O=C(NCCc1ccccc1)C1CCCN(C2CCN(C(=O)c3ccoc3)CC2)C1 (stereo unspecified)	none
CCOC(=O)C1Nc2c(ccc(C(=O)O)c2C)C2C=CCC12 (stereo unspecified)	none
COc1ccc(NC(=O)CN2CCN(Cc3ccc4c(c3)OCO4)CC2)cc1	none
CCOc1ccc(NC2=CC(=NS(=O)(=O)c3ccc(OC)cc3)c3ccccc3C2=O)cc1	ST2 IL33 inh 94%
CC(=O)Nc1ccc(NS(=O)(=O)c2ccc(NC(C)=O)cc2)cc1	none
CCc1nnc(NC(=O)c2cc3c(s2)-c2c(C)cccc2OC3)s1	none
CCOc1ccc(NC(=O)CC2CCCCC2)cc1	none
CCC(NC(=O)Cn1nc(C(F)F)cc1C)c1ccnn1C (stereo unspecified)	none
CCN(CC)S(=O)(=O)C1CCS(=O)(=O)C1 (stereo unspecified)	none
O=C(NC1CCCC1)C1CCC(=O)N1Cc1ccccc1Cl (stereo unspecified)	none
c1ccc2c(-c3cc(NC4CCNCC4)nc4[nH]ccc34)n[nH]c2c1	ST2 IL33 inh 46%
O=C1N=c2ccccc2=C1c1sc(Nc2ccc(Br)cc2)nc1O	ST2 IL33 inh 40.0%
Cn1c(=O)c(N)c2c3c(cccc31)C(=O)c1ccccc1-2	ST2 IL33 inh 31%
COCc1nnc(C(=O)N2CCC(n3nc(C)cc3C)C2)o1 (stereo unspecified)	none
COc1ccccc1-c1cc(C(F)(F)F)nc(NCc2cccs2)n1	none
COc1ccc(N2CCN(S(=O)(=O)c3ccc(CC(C)C)cc3)CC2)cc1	none
Cn1c(=O)cc(SCC(=O)NCCN2CCN(c3ccccc3F)CC2)c2ccccc21	none
Cc1ccsc1CNc1cccc(C(=O)N[C@H](C)C(N)=O)c1	none
COc1cc(/C=C2\SC(N)=NC2=O)cc(OC)c1O	none
CC(Cc1c[nH]c2ccccc12)NC(N)=O (stereo unspecified)	none
COCC(=O)N[C@H]1C[C@H]2C(=O)Nc3ccccc3C(=O)N2C1	none
CCOC(=O)Cn1c(=O)n(-c2ccc(C)c(C)c2)c2nc(-c3cccc(C)c3)nc(C(N)=O)c21	none
CCOc1ccc(-c2csc(/C(C#N)=C/c3ccc(N(C)C)cc3)n2)cc1	ST2 IL33 inh 65%
CCS(=O)(=O)N1CCN(c2c(Cl)cccc2[N+](=O)[O-])CC1	none
O=C(CSc1nc2c(sc3ccccc32)c(=O)n1Cc1ccccc1)NCc1ccco1	none
COc1cc(OC2OC(COC3OCC(O)(CO)C3O)C(O)C(O)C2O)c2c(-c3ccc(O)c(O)c3)cc(=O)oc2c1 (stereo unspecified)	ST2 IL33 inh 33%
O=C1c2ccccc2C(=O)N1CC(O)COc1ccccc1 (stereo unspecified)	none
COc1ccccc1N1CCN(C(=O)c2cc(OC)c(OC)c(OC)c2)CC1	none
CN(C)c1ccc(CNc2ccc3c(c2)ncn3C(C)(C)C)cc1	ST2 IL33 inh 33%
O=C(NC1CC=CC1)C1CCCN(C2CCN(CCc3ccccc3)CC2)C1 (stereo unspecified)	none
O=C(N[C@H]1CCN2C(=O)[C@@H](Cc3c[nH]c4ccccc34)NC(=O)[C@H]12)c1ccccc1	ST2 IL33 inh 79%
CN1CCN(C(=O)c2cccc([N+](=O)[O-])c2)CC1	none
COc1cc(-c2[nH]nc3c2C(c2ccccc2Cl)C(C#N)=C(N)O3)cc(OC)c1OC (stereo unspecified)	none
C=CCN(Cc1ccco1)Cc1ccc(-c2ccn[nH]2)o1	none
O=C(Nc1cc(Cl)ccc1O)c1cc(-c2ccc(F)cc2)on1	none
O=C(NC[C@H]1O[C@@H](CO)[C@@H](O)[C@H]1N1CCCC1)c1ccco1	none
Cn1cc(SCc2ccc(Br)cc2)c2ccccc21	none
O=C(O)CNc1cc(-c2ccccc2C(F)(F)F)c2cc[nH]c2n1	none
Cc1noc(C)c1C1CCCN1C(=O)c1cnn2ccn(C)c12 (stereo unspecified)	none
CCCCOc1ccc(C2C(C#N)=C(N)OC3=C2C(=O)CC(C)(C)C3)cc1OC (stereo unspecified)	none
CCOC(=O)C1=C(C)Nc2nc(SCc3ccccc3)nn2C1c1ccc(OC)cc1 (stereo unspecified)	none
Cc1cc(C)nc(Nc2ncc(O)n2-c2ccccc2C)n1	none
O=C(NC[C@H]1O[C@@H](CO)[C@@H](O)[C@H]1N1CCN(c2cccc(C(F)(F)F)c2)CC1)c1cccs1	none
COc1ccc2cc3cc(C(=O)N4CCN(c5cccc(Cl)c5)CC4)oc3nc2c1	none
CCOc1ccc(-c2csc(-c3cc4cccc(OC)c4oc3=O)n2)cc1	none
O=c1c2ccccc2nc(/C=C/c2ccccc2)n1Cc1ccccc1	none
Cc1ccc(C)c(CN2CCCN(CC(=O)N3CCCC3)S2(=O)=O)c1	none
O=C1S/C(=C\c2c(NCC3CCCO3)nc3ccccn3c2=O)C(=O)N1Cc1ccccc1 (stereo unspecified)	none
c1ccc(CCCN2CCOCC2)cc1	none
CCCCn1cnc2c(cnn2-c2ccc(F)cc2)c1=O	none
COc1ccc2nc3oc(C(=O)NCc4cccs4)cc3cc2c1	ST2 IL33 inh 35.0%
CCN=C1SC(CC(=O)Nc2ccc(N3CCOCC3)cc2)C(=O)N1CC (stereo unspecified)	none
O=S(=O)(c1ccc(Oc2ccccc2)cc1)N1CCc2ccccc2C1	none
C(=C\c1cnc2n[nH]nc2c1)/c1ccccc1	none
O=S(=O)(Nc1ccc(F)c(Cl)c1)c1cccs1	none
CC(C)COc1ccc2c(c1)c1c3n2CCNC3CCC1 (stereo unspecified)	none
CC1=C(C(=O)Nc2ccccn2)C(c2ccc(Cl)cc2Cl)C2=C(CC(C)(C)CC2=O)N1 (stereo unspecified)	none
CCOc1ccc(CN2CCc3ccccc3C2)cc1	none
Fc1ccc(C2Nc3ccc(Cl)cc3C3C=CCC32)cc1 (stereo unspecified)	none
CCc1ccc(NS(=O)(=O)c2cccc3nonc23)cc1	none
COc1ccc(C2(C(=O)N3CCC4(CC3)CN(C)CCN4C)CCCC2)cc1	none
Nc1nnc(/C=C/c2cccc([N+](=O)[O-])c2)s1	none
COc1ccc(C2C(C(N)=O)=C(C)Nc3nc(SCc4ccccc4)nn32)cc1 (stereo unspecified)	none
